Compound activity from PubChem.
JMJD2A Tudor inh: blocks the human JMJD2A Tudor domain; AID 504339; AlphaScreen JMJD2A-Tudor / H3K4me3 peptide binding; O75164; Potency, µM (highest dose often 114 µM), inactives show at the top dose activity change, negative = inhibition, hits mostly inhibitors; actives 4.4% (n = 390,000); also: % is scaled to controls: 0 for no effect and ±100 for the full control effect; nearly all actives have a fitted effect of over 50% in size
HP1b binding inh: inhibitors of HP1-beta chromodomain binding to methylated histone tails. P83916. Potency, µM (top dose mostly 114 µM), for the others: at the top dose activity change, negative = inhibition, hits mostly inhibitors. AlphaScreen HP1-beta / biotin-H3K9me3 peptide binding. actives 0.56% (n = 390,000); also: nearly all actives have a fitted effect of over 70% in size
Target sequence (P83916 whole entry, looked up): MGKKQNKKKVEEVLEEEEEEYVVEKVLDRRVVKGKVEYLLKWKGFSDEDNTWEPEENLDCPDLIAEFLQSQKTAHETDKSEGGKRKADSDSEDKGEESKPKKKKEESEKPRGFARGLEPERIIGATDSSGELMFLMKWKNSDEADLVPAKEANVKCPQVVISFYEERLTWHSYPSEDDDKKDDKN
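AlphaScreen: HP1-beta (50 nM) preformed 30 min with biotin-H3(1-18)K9me3 peptide (50 nM) in PBS pH 7.4, 0.01% Tween-20. Compound added for 30 min at RT, then streptavidin donor/nickel chelate acceptor beads (10 ug/mL) for 30 min.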
G9a block: inhibitors of human histone lysine methyltransferase G9a | Q96KQ7 | G9a H3K9 monomethylation, AlphaScreen, 2 h | Potency, µM (highest dose often 102 µM), inactives show at the highest dose activity, negative = inhibition, actives largely listed as inhibitors | actives 8.8% (n = 350,000) | AID 504332; also: % is scaled to controls: 0 for no effect and ±100 for the full control effect; nearly all actives have a fitted effect of over 75% in size
Target sequence (Q96KQ7 913-1193 limits assumed): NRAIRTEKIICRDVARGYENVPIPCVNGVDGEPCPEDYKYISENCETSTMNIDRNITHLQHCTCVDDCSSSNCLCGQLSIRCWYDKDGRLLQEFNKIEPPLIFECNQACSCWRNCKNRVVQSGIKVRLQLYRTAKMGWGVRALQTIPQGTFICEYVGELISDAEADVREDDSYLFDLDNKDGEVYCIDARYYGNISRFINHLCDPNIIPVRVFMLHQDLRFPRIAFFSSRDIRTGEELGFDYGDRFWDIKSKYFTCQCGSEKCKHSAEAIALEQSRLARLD
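Methyltransferase reactions run at room temperature for 2 h (20 nM enzyme, 500 nM biotin-H3K9 peptide, 20 uM SAM) after a 15 min compound preincubation; product detected by AlphaScreen beads and anti-H3K9me1 antibody.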
BAZ2B block: inhibitors of human BAZ2B bromodomain; AID 504333; AlphaScreen BAZ2B-H3K14Ac peptide displacement; actives 4.4% (n = 360,000); Q9UIF8; Potency, µM (series often up to 114 µM), for inactives: at the top dose activity change, negative = inhibition, actives largely listed as inhibitors; also: % is scaled to controls: 0 for no effect and ±100 for the full control effect; nearly all actives have a fitted effect of over 60% in size
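AlphaScreen displacement: compounds (up to 110uM) incubated 30 min at room temperature with a preformed 50 nM BAZ2B/50 nM biotinylated H3K14Ac peptide complex in PBS pH 7.4 with Tween-20. Donor and acceptor beads at 10 ug/mL final added, 20 min light-protected before reading.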
L3MBTL1 inh: inhibitors of human L3MBTL1; Q9Y468; AlphaScreen L3MBTL1–H3K9me1 peptide binding; Potency, µM (top dose mostly 57.1 µM), without a hit: at the top dose activity, negative = inhibition, hits mostly inhibitors; actives 0.66% (n = 230,000); also: % is scaled to controls: 0 for no effect and ±100 for the full control effect; nearly all actives have a fitted effect of over 60% in size
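AlphaScreen assay: L3MBTL1 (50 nM final) was preincubated 30 min at room temperature with biotinylated H3(1-15)K9me1 peptide (75 nM final), then 30 min with library compounds; streptavidin donor and nickel chelate acceptor beads (10 ug/mL final) added, 30 min dark.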
Numbers without * were called inactive; ? = inconclusive; · = no result given; [ ] = another dose, or the depositor's remark. Hits are enriched below; roughly 11% of the tested compounds scored in any of these assays. Calls follow the shape of the dose curve; as a rule, active = well fitted inhibition curve with a large enough effect; inconclusive = small, poorly fitted or top-dose-only effect; inactive = no such curve, though single readings can be large or run the other way. Potency is read from the fitted curve at half-maximal effect.

SMILES	JMJD2A Tudor inh	HP1b binding inh	G9a block	BAZ2B block	L3MBTL1 inh
COc1ccccc1NC(=S)NCc1ccc(S(N)(=O)=O)cc1	0.0%	16.5%	?	6.6%	7.0%
CC1CCN(C(=O)Nc2ccc3nc(-c4ccco4)c(-c4ccco4)nc3c2)CC1	12.6µM*	11.2µM*	·	·	·
CCCn1c2ccccc2c2cnn(CC(=O)N(Cc3ccccc3)C(C)C)c(=O)c21	-14.9%	23.1%	-8.6%[59 µM]	-13.5%	·
COc1ccc(-c2nc(S(=O)(=O)c3ccccc3)c(N3CCOCC3)o2)cc1	79.4µM*	-1.4%	?	-29.2%	9.8%
CCN1CCN(c2cc(C)c3cc(NC(=S)N4CCN(c5ccccc5)CC4)ccc3n2)CC1	-17.3%	7.4%	-41.5%[59 µM]	?	·
Cc1ccc(S(=O)(=O)Nc2cc(C)c(O)c(Sc3n[nH]c(C)n3)c2)cc1	11.2µM*	?	7.08µM*	-28.1%	·
Cc1ccc(-n2c(O)c(C=Nc3ccccc3-c3n[nH]c(=S)[nH]c3=O)c3ccccc3c2=O)cc1C	50.1µM*	-35.6%	?	44.7µM*	-14.0%
Cc1cc(-c2ccccc2)nnc1NCCN1CCOCC1	79.4µM*	42.0%	-29.0%[2.33 µM]	?	7.7%
CC1CC(C)CN(C(=O)CCCNC(=O)c2ccc(Cl)cc2)C1 (stereo not drawn)	-10.3%	37.4%	38.9%	1.0%	·
CCNC(=S)N/N=C/c1cc(C)n(-c2ccc(Cl)cc2)c1C	50.1µM*	?	?	28.2µM*	-1.4%
O=C1CC(c2nc3ccccc3n2CCCCOc2ccccc2)CN1c1ccccc1Cl (stereo not drawn)	-18.8%	35.6%	-15.0%[59 µM]	-31.9%	·
CC(CN1CCC(O)CC1)c1ccccc1 (stereo not drawn)	2.82µM*	?	·	?	-3.6%
CCC1N=C(SC)NC(C)=C1C(=O)c1ccccc1 (stereo not drawn)	-15.3%	-16.6%	3.98µM*	-23.0%	·
CCN=c1scc(C)n1/N=C/c1cc(Br)c(O)c(Br)c1	?	?	10µM*	44.7µM*	-4.2%
O=C(C1CCC1)N1CCc2cc(S(=O)(=O)NCCc3ccccc3)ccc21	-15.0%	26.7%	-38.4%[59 µM]	·	·
CN(/N=C/c1cc(Cl)cc(Cl)c1O)c1c(Cl)cccc1[N+](=O)[O-]	39.8µM*	?	·	10µM*	?
Cc1ccc(C)c(N2CCN(C(=O)c3cc(S(=O)(=O)N4CCCCCC4)cn3C)CC2)c1	?	-3.3%[57 µM]	-3.5%[59 µM]	?	·
CCc1nnc(NS(=O)(=O)c2ccc(N=Cc3c(C)[nH]n(-c4ccc(Cl)cc4)c3=O)cc2)s1	-21.4%	-0.5%	-8.0%[59 µM]	?	-9.5%
COc1cccc(N2CCN(C(=O)c3cnn(-c4ccc(C)cc4C)c3C3CCN(C(=O)OC(C)(C)C)CC3)CC2)c1	?	2.1%	?	-23.9%[57.1 µM]	·
COc1c(Br)cc(Br)cc1/C=N/n1c(C)nnc1C	39.8µM*	?	-34.1%[12.7 µM]	-4.3%	·
CCOC(=O)C1CCN(C(=O)CC(C)c2ccccc2)CC1 (stereo not drawn)	28.2µM*	?	6.6%[59 µM]	-24.4%	·
CCc1nnc2c(Nc3ccccc3Br)nc3ccccc3n12	17.5%	36.8%	8.5%[59 µM]	-0.7%	·
COc1ccc(-c2ccc(-c3nc4ccc(C)cn4c3NC3CCCCC3)cc2OC)cc1	39.8µM*	-15.6%	0.4%[2.33 µM]	44.7µM*	-18.4%
COc1ccc(C(=O)Nc2ccc(NC(=O)c3ccccc3OC)nc2)cc1	-9.0%	30.7%	-12.5%	-14.4%	·
O=C1CCCC(O)=C1N=Nc1ccc(Cl)c(Cl)c1	-18.1%	13.2%	?	?	?
SMILES	JMJD2A Tudor inh	HP1b binding inh	G9a block	BAZ2B block	L3MBTL1 inh
S=C1Cc2ccccc2N1	79.4µM*	?	4.47µM*	-35.5%	-9.5%
C[n+]1ccc(/C=C/c2ccc3ccccc3c2)cc1	·	·	7.08µM*	·	·
COc1ccccc1CNS(=O)(=O)c1ccc(F)c(C(=O)Nc2cc(Cl)ccc2OC)c1	-25.4%	37.8%	4.1%[59 µM]	2.1%	·
CCN1CCN(Cc2ccc(NC(=O)Nc3ccc(SC)cc3)cc2)CC1	?	-33.9%	?	?	-5.2%
CC(C)c1ccccc1NC(=O)CN(c1ccccc1)S(=O)(=O)N(C)C	4.1%	37.6%	-0.9%[59 µM]	4.4%	·
Nc1sc2c(c1C(=O)NC1CCS(=O)(=O)C1)CCCC2 (stereo not drawn)	-34.0%	-6.5%	7.94µM*	-6.9%	-1.0%
Cc1ccc(SC(CC(=O)c2ccc(C)cc2)C(=O)O)cc1 (stereo not drawn)	7.6%	56.3%	-4.8%[59 µM]	31.4%	·
Cc1nc2cc(-c3ccccc3)nn2c(C)c1CCC(=O)NCc1cccc(Cl)c1	-20.9%	24.3%	10.6%[59 µM]	-8.0%	·
CCOc1ccccc1NC(=O)CSc1nccn1-c1ccccc1	-33.3%	-20.6%	?	50.1µM*	-14.5%
Cn1cccc1/C=N\NC(=O)C1COc2ccc(C(C)(C)C)cc2O1 (stereo not drawn)	-10.5%	6.6%	·	35.5µM*	·
Cc1nnc(NC(=O)CSCc2cc(=O)c3ccccc3[nH]2)s1	-24.0%	20.2%[57 µM]	5.1%[12.7 µM]	-19.5%	?
CCn1ccnc1CN(C)Cc1cn(-c2cc(C)ccc2C)nc1-c1ccccc1	?	-19.1%	50.1µM*	?	-21.5%
Cc1ccc(C)c(CSc2ncccc2C(=O)O)c1	-17.4%	1.7%	50.1µM*	-35.8%	11.1%
COc1ccc(C(C)=O)cc1COC(=O)CSC(C)C(=O)Nc1cc(C)on1 (stereo not drawn)	-0.7%	8.9%	-31.1%	0.3%	-0.1%
CCn1ccnc1CN(C)Cc1cn(-c2ccccc2)nc1-c1ccc(OC)cc1F	39.8µM*	-9.1%	?	-31.3%	-3.3%
COc1ccc(OCC(=O)N(C)Cc2ccccc2)cc1	-17.2%	39.9%	21.1%	3.3%	-3.4%
COc1cccc(N2CCN(C(=S)Nc3ccc(C)cc3C)CC2)c1	4.8%	18.1%	-0.4%	8.5%	-3.1%
COc1ccc(-c2cc(C(F)(F)F)n3nc(C(=O)O)c(Cl)c3n2)cc1OC	-16.7%	15.2%	9.0%[59 µM]	?	·
Cc1oc2ccc(O)c(CN3CCCCCC3)c2c1C(=O)Nc1cccc(Cl)c1C	-14.6%	-7.7%	-26.4%[59 µM]	-20.7%	·
O=C(Nc1ccccc1C(=O)O)c1cncc(Br)c1	?	-2.3%	4.47µM*	?	·
CC1CN(C(=O)COc2coc(CN3CCc4ccccc4C3)cc2=O)CC(C)O1 (stereo not drawn)	-0.7%	38.2%	44.7µM*	-3.9%	9.1%
COC(=O)c1ccccc1NC(=O)c1sc(=S)n(C)c1N	-6.1%[11.4 µM]	?	7.94µM*	-36.1%	-8.5%
